# ChEMBL document CHEMBL4513216, “Probing the Open Global Health Chemical Diversity Library for Multistage-Active Starting Points for Next-Generation Antimalarials” (ACS Infect Dis, 2020)
# The campaign covered roughly 65,000 compounds. About 2,100 (3.2%) showed an effect of 50% or more. The median lay at about -52%. This excerpt belongs to a sample that is enriched for strong results.
# System: Plasmodium falciparum
# Experiment: Screen against P. falciparum Asexual Blood Stage (ABS), at 5uM
# Type: functional, Dd2
# Details: tested at 5 uM
row,Compound,INHIBITION [%]
1,CCO[C@@H]1CC[C@H]2[C@H]1OCCN2CC1CCC1,-47.6
2,Cc1ncccc1OCC(=O)N1CCN[C@H]2CS(=O)(=O)C[C@H]21,-151
3,Cc1cnc(N2C[C@H]3CCN(CC4CC4)C[C@H]3C2)nc1,65.5
4,CCS(=O)(=O)N1CCc2c(COCCN(C)C)cncc2C1,-62.2
5,C[C@@H]1C[C@@H]2CCN(Cc3nccs3)C[C@H]2O1,-26.9
6,COc1nc(N2CCNCC2)ncc1Br,23.8
7,CN1CCN(S(=O)(=O)C2CC2)Cc2cccnc21,-77.8
8,CSc1nccc(N2CCN(C)C3(CCNC(=O)CC3)C2)n1 (stereo not given),-69.1
9,O=C(C1CC=CC1)N1CCC2(CC1)CNCCO2,-57.4
10,Cc1ccnc(NC(=O)c2[nH]nc(C(C)C)c2Br)c1,73.7
11,CC(C)C(NC(=O)c1ccco1)C(=O)N1CCC2(CC1)OCCO2 (stereo not given),-80.1
12,CCc1noc(CN2CCN(C(=O)Cc3ccc(F)cc3)CC2)n1,-9.72
13,CCNCCc1nc2cc(F)ccc2[nH]1,-115
14,O=C(C1CC(=O)N(c2ccccc2Br)C1)N1CCC2(CC1)OCCO2 (stereo not given),-113
15,CN1CCN(Cc2cccc(C#N)c2)Cc2cccnc21,-71
16,Cc1ccccc1-n1cc(C2=CCN(CCn3cc[nH]c3=O)CC2)cn1,-111
17,COCCCNc1c(C#N)c2c(c3nncn13)CN(C)CC2,-104
18,O=C(C1CCOC1)N1CCC2(CCCNC2)CC1 (stereo not given),0.28
19,O=C(N1CCOCC1)[C@@]12CCO[C@@H]1CCN(Cc1ccncc1)C2,-39.7
20,CN1C(Cn2cccn2)C[C@@H]2CN(Cc3ccccn3)CC[C@@H]21 (stereo not given in full),41.6
21,Cc1cc(C(F)(F)F)cc(=O)n1CCn1cc(Cl)cn1,18.5
22,CC(C)N1CCO[C@H]2CN(Cc3cc[nH]n3)C[C@H]21,-62.4

row,Compound,INHIBITION [%]
1,CN1CCC(N(Cc2ccco2)S(=O)(=O)c2cc(Br)ccc2Br)CC1,76.2
2,CN(C(=O)c1ccon1)[C@@H]1CCC[C@@H](Oc2ccccc2)[C@@H]1O,79.8
3,Cc1ccc(N2CCC3(CCCN3Cc3ccn(C)n3)CC2)nn1,-63.5
4,Cc1nnc(N2CC[C@@H](OCC3CC3)[C@@H](Cc3ccccc3)C2)s1,84.8
5,O=S(=O)(C1CC1)N1CCC2(CCCN(Cc3ccccn3)C2)CC1,-22.4
6,CCc1nccn1CCNC1CCN(c2nc3ccc(Cl)cc3s2)CC1,85.7
7,COc1cc(CNC(C)Cn2ccnc2)cc2c1OCO2 (stereo not given),-46.3
8,CN1CCCC1c1cccc(Cc2ccc(F)cc2)n1 (stereo not given),62.1
9,CNC(=O)[C@@H]1C[C@H]2CN(C(=O)c3ccccn3)C[C@H]2N1C(C)C,-23
10,Cc1nc(CN2CCOCC3(CCN(c4ccccn4)C3)C2)cs1 (stereo not given),0.814
11,Cc1ccccc1CNC(Cn1cncn1)c1ccccc1 (stereo not given),-47.8
12,CO[C@H]1CCN(C2CCC2)[C@@H]2CN(Cc3ccncc3)C[C@H]12,-41.2
13,O=C1C[C@@H]2CC[C@H](CN1)N2C1CCOCC1,-0.465
14,CO[C@@H]1CCN(S(=O)(=O)N(C)C)[C@@H]2CN(Cc3cccnc3)C[C@@H]21,-88.2
15,CC(C)N1CCO[C@H]2CN(C(=O)Cc3cccs3)C[C@H]21,-102
16,CC(C)(C)C(=O)N1C[C@H](c2ccsc2)[C@H]2CN(C3CCCC3)CC[C@H]21,72.6
17,c1nc(N2CCOCC2)nc2c1COCC21CCN(CC2CC2)C1 (stereo not given),-12.1
18,COc1ccc(CN2C[C@@H]3OCCN(c4ncccn4)[C@@H]3C2)cc1,-2.3
19,OC(COCc1ccc(Cl)cc1)CN1CCC(c2ccn[nH]2)CC1 (stereo not given),70.9
20,COc1cc(N2CC[C@@H]3OCCN(C)[C@H]3CC2)ncn1,-67.4
21,CCN1CCC2(CC1)CC(NCc1cccc(C)n1)c1ccccc1O2 (stereo not given),91.3
22,CCC(CN1CCOCC1)n1cncc1-c1ccc2c(c1)CCN2CC (stereo not given),94.5

row,Compound,INHIBITION [%]
1,CC(NC(=O)CN1CCCC1=O)c1ccc(Cl)s1 (stereo not given),-3.71
2,O=C(CCN1CCCC(CO)(CC2CC2)C1)NCc1cccc(Cl)c1 (stereo not given),80
3,O=C(CC1CC1)N[C@@H]1CN(Cc2cccnc2)C[C@@H]2CCCO[C@@H]21,-42.5
4,c1cnnc(N2CCCC2CNc2ncnc3sccc23)c1 (stereo not given),82
5,CN1CCCC(c2cccc(-c3cccc(F)c3)n2)C1 (stereo not given),74
6,OCCN1CCC2(CC1)CC(NCc1ccccn1)c1ccccc1O2 (stereo not given),70.8
7,C[C@H]1C[C@@H]2CCN(CC3CCOCC3)C[C@H]2O1,-49.5
8,OCCN1CCC(CNCc2ccccc2OC(F)(F)F)CC1,95.8
9,Cc1cccc(CN2C[C@H]3CCC[C@@]3(COCc3csc(C)n3)C2)n1,82
10,Cc1csc([C@H]2C[C@@H]3CCN(Cc4cc(C)on4)C[C@H]3O2)n1,-69.7
11,NCC1(c2cccc(F)c2)CCOCC1,2.49
12,CN(Cc1cc(F)cc2cccnc12)CC1CCN(CCO)CC1,84.7
13,O=C(Cc1cccc(F)c1)N1CCN2C[C@H](Oc3cncnc3)C[C@H]2C1,-93.1
14,CNC(=O)CN1C(=O)CCC12CCCN(Cc1ccccn1)C2 (stereo not given),-14.2
15,OC[C@@H]1[C@@H](c2ccccc2)CN2CCN(c3ccccn3)C[C@H]12,-63.3
16,CCC1CN(CC(=O)NCCN2CCCCCC2)c2ccccc2S1 (stereo not given),73.8
17,O[C@@H]1CCN(CC2CC2)[C@H]1Cc1ccccc1,63.2
18,CC1(C)CC2(CCO1)NC(=O)c1cc(Br)ccc1-n1nnnc12 (stereo not given),-59.6
19,Fc1ccc2[nH]c3c(c2c1)CCN1C(c2ccncc2)N2CCC31CC2 (stereo not given),89.6
20,CCOC(=O)N1CCCC2(CCCNC2)C1 (stereo not given),-33
21,CO[C@H]1CNC[C@@H]1NC(=O)c1cc(C)nc2c(C)cc(C)cc12,75.1
